# Screening results as filed in PubChem BioAssay.
# TDP1 cell CPT – qHTS for Inhibitors of human tyrosyl-DNA phosphodiesterase 1 (TDP1): qHTS in cells in presence of CPT; Potency, µM (doses to about 46.2 µM), for the others: top-dose activity change, negative = growth inhibition, hits mostly inhibitors; hit rate 12% among 420,000; AID 686979, 2013; chicken DT40 Tdp1-/-;hTDP1 cells + 20 nM CPT, ATP luminescence, 48 h; also: nearly all actives have a fitted effect of over 55% in size
#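 Chicken DT40 Tdp1-/- cells complemented with human TDP1, 400 cells/well, exposed to compounds plus 20 nM camptothecin for at least 48 h at 37 C; viability read as ATP content by CellTiter-Glo luminescence.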
# KB-V1 MDR tox – qHTS assay for MDR1-selective chemotherapeutics: Primary screen using the drug-selected MDR subline cells KB-V1; KB-V1 MDR cells viability, CellTiter-Glo, 72 h; Potency, µM (highest dose often 46.1 µM), most hits filed as cytotoxic; AID 1347076, 2019; hit rate 3.4% among 400,000; also: nearly all actives have a fitted effect of over 60% in size
#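 KB-V1 cells (P-gp-expressing MDR subline of KB-3-1) in phenol-red-free DMEM with 10% FBS were exposed to library compounds over a concentration series for 72 h at 37 degrees C. Viability read by CellTiter-Glo luminescence; concentration-effect curves fitted after normalization.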
# TDP1 cell noCPT – qHTS for Inhibitors of human tyrosyl-DNA phosphodiesterase 1 (TDP1): qHTS in cells in absence of CPT. Potency, µM (highest dose often 46.2 µM), for inactives: at the highest dose activity change, negative = growth inhibition, actives largely listed as inhibitors. DT40 Tdp1-/- hTDP1 cells, no CPT, ATP luminescence, 48 h. AID 686978, 2013. hit rate 15% among 420,000; also: nearly all actives have a fitted effect of over 55% in size
#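 Readout: luminescence from CellTiter-Glo after 30 min in the dark at RT. Cells: DT40 Tdp1-/- with stable hTDP1, 400/well. Exposure: compounds alone, ≥48 hr, 37 °C.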
# HT1080NT lethal – qHTS for induction of synthetic lethality in tumor cells producing 2HG: qHTS for the HT-1080-NT fibrosarcoma cell line; HT-1080-NT fibrosarcoma viability, CellTiter-Glo ATP luminescence, 48 h; Potency, µM (series often up to 46.1 µM), for the others: top-dose activity, negative = less viability, most hits filed as cytotoxic; hit rate 1.6% among 360,000; AID 686970, 2013;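 also: NT is the 2HG producing partner of a matched IDH1 knockdown line; 0% = DMSO-treated cells and -100% = media-only wells without cells; nearly all actives have a fitted effect of over 55% in size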
#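 Fibrosarcoma NT cells, 750 per well in 5% FBS RPMI, were exposed to compound for 48 hours. Viability: CellTiter-Glo luminescence.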
# HT1080 IDH1KD tx – qHTS for induction of synthetic lethality in tumor cells producing 2HG: qHTS for the HT-1080-IDH1KD cell line | Potency, µM (highest dose often 46.1 µM), for the others: top-dose activity, negative = toxicity, actives largely listed as cytotoxic | hit rate 2% among 360,000 | AID 686971, 2013 | HT-1080 IDH1 knockdown viability, ATP luminescence, 48 h;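 also: 0% = DMSO wells and -100% = cell-free medium wells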
#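 After a 2 h attachment period, IDH1KD HT-1080 cells took pin-transferred compound for 48 h at 37 °C; ATP-based luminescence after 10 min room-temperature reagent incubation reported viability.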
# KB-3-1 tox – qHTS assay for MDR1-selective chemotherapeutics: Primary screen using the parental adenocarcinoma cell KB-3-1. AID 1347075, 2019. Potency, µM (top dose mostly 46.1 µM), usual class: cytotoxic. KB-3-1 viability, CellTiter-Glo ATP luminescence, 72 h. hit rate 1.4% among 400,000; also: nearly all actives have a fitted effect of over 60% in size
#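 KB-3-1 parental drug-naive adenocarcinoma cells in DMEM/10% FBS, incubated 72 h at 37 C with pin-transferred compounds across a concentration series. Viability by CellTiter-Glo luminescence; concentration-response curves fitted after normalization.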
# The depositor's hits bear a star; i = inactive; ? = inconclusive; · = no result shown; [ ] = dose if it differs, or a comment. A selection: hits, their analogues and other compounds. The true share with any hit is near 19%. Calls follow the shape of the dose curve; as a rule, active = well fitted curve in the direction sought with a large enough effect; inconclusive = small, poorly fitted or top-dose-only effect, or another doubt; inactive = no such curve, though single readings can be large; an effect the other way counts as inactive or inconclusive. Unless noted, % is scaled to controls: 0 for no effect and ±100 for the full control effect; potency is read from the fitted curve at half-maximal effect.
SMILES,TDP1 cell CPT,KB-V1 MDR tox,TDP1 cell noCPT,HT1080NT lethal,HT1080 IDH1KD tx,KB-3-1 tox
COc1cccc(/C=C(\C#N)C(=O)Nc2ccc(NC(C)=O)cc2)c1OC,5%,·,5%,·,·,·
O=c1[nH]c2ccc([N+](=O)[O-])cc2[nH]1,10%,?,-1%,-1%,-13%,i
CC(=O)c1c(N2CCN(Cc3ccccc3)CC2)nc(=S)n(-c2ccccc2)c1C,?,i,23µM*,2%,-4%,i
COc1ccc(CNC(=O)c2ccc(NC(=O)N3CCSc4ncccc43)cc2)cc1OC,-11%,?,-2%,·,·,i
COc1ccc(NC(=O)c2oc3ccccc3c2NC(=O)c2cc3ccccc3o2)cc1,?,?,4.1µM*,·,·,i
CN(C)CCNC(=O)c1cccc(-c2cc(NC=O)c3ncc(-c4cccc(C(F)(F)F)c4)n3c2)c1,3.3µM*,i,5.2µM*,29µM*,16µM*,i
Cn1nc(-c2ccc(N3CCCCC3)c(NC(=O)c3ccco3)c2)c2ccccc2c1=O,21µM*,?,16µM*,12%,14%,8.2µM*
COc1ccc(NC(=O)C2CCCN(c3ncnc4onc(-c5ccc(F)cc5)c34)C2)cc1 (configuration not stated),?,i,?,0%,7%,i
N#Cc1ccc(-c2nc3c4ccccc4ccn3c2Cc2ccsc2)cc1,13µM*,i,13µM*,-12%,-10%,i
Cc1cc(NCc2ccccc2Cl)n2cnnc2n1,12µM*,·,9.2µM*,·,·,·
C=C(C)c1cccc(C(C)(C)NC(=O)N2CCCC2)c1,-7%,i,-27%,10%,11%,i
CC(C)CCNC(=O)C1CCN(C(=O)N2CCOc3ccc(Cl)cc32)CC1,26µM*,i,?,·,·,i
O=C1C2C3C=CC(CC3)C2S(=O)(=O)C2C3C=CC(CC3)C12 (configuration not stated),-11%,i,-26%,-2%,-2%,i
Cc1ccc(NC(=O)Cn2c(=O)c3cccn3c3ccccc32)c(C)c1,-6%,i,2%,11%,14%,i
COc1ccc2c(C)nc(Nc3nc(C)c(C)c(=O)[nH]3)nc2c1,4.6µM*,7.3µM*,2.9µM*,?,?,3.7µM*
Cc1c(C(=O)N2CCCCCC2)sc2ncnc(NCC3CCCO3)c12 (configuration not stated),-6%,·,-25%,·,·,·
CN(C)c1ccc(-c2csc(C(O)c3ccc(F)c(F)c3)n2)cc1 (configuration not stated),16µM*,i,15µM*,?,?,i
Cn1cccc1/C=C1\SC(=O)N(c2ccccc2)C1=O,-13%,?,?,1%,9%,i
COc1ccc(CCNC(=O)c2cc(=O)[nH]c3ccc(S(=O)(=O)N4CCCCC4)cc23)cc1OC,2%,·,-17%,·,·,·
CCC1CN(Cc2cccc3nccnc23)Cc2cc(OC)ccc2O1 (configuration not stated),2%[9.04 µM],·,?,·,·,·
CC(=O)N1CCN(C(=O)c2ccc(Cl)c(S(=O)(=O)N3CC(C)OC(C)C3)c2)CC1 (configuration not stated),-1%,i,9%,-2%,-1%,i
Cc1ccc(NC(=O)COc2coc(CN3CCc4ccccc43)cc2=O)cc1Cl,23µM*,i,15µM*,8%,12%,i
COc1ccc(C(=O)Nc2cc(OC)c(NC(=O)Nc3ccccc3)cc2OC)cc1,?,i,18µM*,?,?,i
O=C(CCc1nc2ccccc2c(=O)[nH]1)Nc1cccc(S(=O)(=O)N2CCCCC2)c1,?,?,21µM*,-2%,0%,i
Cc1ccc(Nc2nc3ccc(C)cc3nc2-n2nc(C)cc2C)c(C)c1,-1%,i,2%,·,·,i
SMILES,TDP1 cell CPT,KB-V1 MDR tox,TDP1 cell noCPT,HT1080NT lethal,HT1080 IDH1KD tx,KB-3-1 tox
COc1ccc(CC2(CO)CCN(CC3=Cc4cc(Cl)ccc4OC3)CC2)cc1,13µM*,i,6.5µM*,15µM*,23µM*,?
CCCCCCCCC(=O)NNC(=O)c1c(O)c2ccccc2n(CCC)c1=O,23µM*,?,?,14%,12%,?
CCOC(=O)c1c(C)[nH]c(C)c1S(=O)(=O)N1CCN(c2ccccc2OC)CC1,-11%,·,-15%,·,·,·
CCCCN1C(=O)C(CC(=O)NCc2ccco2)CC(C(=O)N(C(C)C)C(C)C)=C1C (configuration not stated),0%,i,-1%,17%,13%,i
O=C(N=Nc1c(O)[nH]c2ccc(Br)cc12)c1cc(-c2cccs2)nc2ccccc12,4.6µM*,?,6.5µM*,?,13µM*,?
CC(=O)Nc1ccccc1-c1nc2ccccc2n(CC(=O)Nc2cccc(C)c2C)c1=O,-23%,i,-8%,·,·,i
CO/N=C(\C(=O)N[C@@H]1C(=O)N2C(C(=O)O)=C(CSc3nc(=O)c(O)nn3C)CS[C@H]12)c1csc(N)n1,0%,·,-27%,·,·,·
CC1C=CCC2C(=O)N(c3cccc(C(=O)Nc4ccc(F)cc4)c3)C(=O)C12 (configuration not stated),-25%,·,-15%,0%,-13%,·
COC(=O)c1cc(C)nc2c1C(=O)C(=O)C=C2N1CCOCC1,3.3µM*,?,1µM*,6.5µM*,5.2µM*,?
COc1ccc(N2CCN(C(=O)c3ccc(CS(=O)c4cccc(C)c4)o3)CC2)cc1 (configuration not stated),18µM*,i,16µM*,?,?,?
Cc1cc(NC(=O)C2CCN(S(=O)(=O)c3ccc4[nH]c(=O)oc4c3)CC2)ccc1Br,?,i,?,·,·,i
COC(=O)c1ccc(Cn2c(SCc3cccc(C)c3)nc3ccncc32)cc1,?,i,16µM*,·,·,i
